Experimental data published in paper PMC4552634, “A New Set of Chemical Starting Points with Plasmodium falciparum Transmission-Blocking Potential for Antimalarial Drug Discovery” (PLoS ONE, 2015).
The campaign covered roughly 13,000 compounds. About 3,200 (25%) showed an effect of 50% or more. Some of the results follow. Peptide text beside a SMILES is read from it. * marks the point of attachment. Octanoyl = CCCCCCCC(=O)*

System: P. falciparum stage V gametocytes
Parameters: BacTiter-Glo ATP luminescence viability of purified stage V gametocytes in 384-well plates, per cent inhibition versus DMSO
Settings: 48 h, 5 µM; inhibitor

Row | SMILES | % Inhibition
1 | Cc1[nH]c(C)c(-c2ccc(-c3ccc(F)cc3)nc2)c(=O)c1Br [TCMDC-135925] | 64.89%
2 | Cc1noc(C)c1-c1ccc2c(Nc3ccccc3C(C)(C)C)c(C(=O)NCc3ccc4c(c3)OCO4)cnc2c1.Cl [TCMDC-136353] | 56.26%
3 | CN(C)CCOc1cccc(-c2cnc(N)c(-c3nc4ccc(S(C)(=O)=O)cc4[nH]3)c2)c1 [TCMDC-133722] | 17.79%
4 | N#Cc1ccc(N(CCOc2ccc(Cl)cc2)Cc2ccccc2C(F)(F)F)cc1C(F)(F)F [TCMDC-132794] | -24.46%
5 | O=C(Nc1ccc(OC2CCN(Cc3ccccc3)C2)c(Cl)c1)c1ccsc1 (centres unmarked) [TCMDC-133969] | -1.877%
6 | Oc1ccc2[nH]c(-c3ccc(OC(F)(F)F)cc3)nc2c1CNC1CCCC1 [TCMDC-136530] | -82.26%
7 | COc1cc(Nc2nccc(N3CCC(NC(=O)c4cccc(NC(C)=O)c4)C3)n2)cc(OC)c1OC (stereo not drawn) [TCMDC-133622] | -17.51%
8 | COC(=O)c1cccc(NC(=O)NC2CCN(c3ccnc(Nc4ccc(F)cc4)n3)C2)c1 (centres unmarked) [TCMDC-133606] | -36.49%
9 | O=C(Nc1ccc(-c2cccc(-c3nc4ccccc4[nH]3)c2)cc1)c1cnn2cccnc12 [TCMDC-136863] | -40.98%
10 | O=C(Nc1ccc(C(F)(F)F)cc1)c1ccc(S(=O)(=O)NC2CCN(CC3CCCCC3)CC2)cc1 [TCMDC-133676] | -72.67%
11 | CCCCCCCN1CCC(CCNc2ccnc3ccc(OC)cc23)CC1 [TCMDC-139197] | 97.49%
12 | CCOc1ccc(NC(=O)c2ccc(CN3CCCN(Cc4cccc(O)c4)CC3)cc2)cc1 [TCMDC-136436] | 8.028%
13 | CN(C)c1nc2cc(-n3cnc4cc(-c5ccc(Cl)cc5)sc4c3=O)ccc2n1CCCN1CCCCC1 [TCMDC-138925] | 34.32%
14 | Oc1ccc(CCNc2nc(NCc3ccccc3Oc3ccc(C(F)(F)F)cc3)nc(N3CCNCC3)n2)cc1 [TCMDC-134133] | -9.208%
15 | CN(C)CCCOc1ccc(CCCCc2ccc(Cl)cc2C(=O)c2ccccc2)cc1 [TCMDC-131856] | 31.42%
16 | O=C(c1cccc(-c2ccc(-c3nc4cc(F)ccc4[nH]3)s2)c1)N1CCCCC1CN1CCC(O)C1 (centres unmarked) [TCMDC-132343] | -28.04%
17 | Cc1ccc(N(CCC(=N)N)Cc2ccccc2)cc1 [TCMDC-132096] | 26.05%
18 | CC(C)(C)c1ccc(-c2csc(NC(=O)CC(c3ccccc3)c3ccccc3)n2)cc1 [TCMDC-124604] | -3.611%
19 | OCCN1CCN(c2nc(Nc3cccc(F)c3)c3cnn(-c4ccccc4)c3n2)CC1 [TCMDC-124948] | 87.2%
20 | CC(C)(C)COC(=O)c1ccc(NC(=O)N[C@@H](Cc2ccc(O)cc2)C(=O)NC2CCN(Cc3ccc(O)cc3)C2)cc1 (some centres unmarked) [TCMDC-135356] | -84.6%
21 | O=C(NC1CCC(CN2CCC(c3c[nH]c4ccccc34)CC2)CC1)c1csc(-c2cccc(Cl)c2Cl)n1 (stereo not drawn) [TCMDC-140351] | -28.23%
22 | O=[N+]([O-])c1ccc(Oc2c(Cl)cc(S(=O)(=O)N3CCC(CN4CCC(c5c[nH]c6ccccc56)CC4)CC3)cc2Cl)c(Cl)c1 [TCMDC-140169] | -22.29%
23 | CS(=O)(=O)CCNCc1cccc(-c2ccc3c(Nc4ccc(Oc5cccnc5)cc4)ccnc3c2)c1 [TCMDC-138488] | -52.67%
24 | O=[N+]([O-])c1ccccc1/C=N/Nc1ccnc2ccc(C(F)(F)F)cc12 [TCMDC-142044] | -33.57%

Row | SMILES | % Inhibition
25 | O=C(Nc1ccc(F)cc1)NC1CCN(c2ccnc3cc(Cl)ccc23)CC1 [TCMDC-133570] | -24.37%
26 | C=CCC(C)n1ncc2c3c(N)nc(N)nc3ccc21 (stereo not drawn) [TCMDC-137867] | -15.57%
27 | CCOc1ccccc1C(=O)N1CCc2cc3nccc(N4CCN5CCC[C@H]5C4)c3cc21 [TCMDC-140042] | 21.16%
28 | Cn1nc(-c2ccccc2F)c2cc(C(=O)Nc3cccnc3)sc21 [TCMDC-123581] | -8.367%
29 | COc1ccc2nccc([C@@H](O)CN3CCC(CO)(NCc4cc5ccccc5o4)CC3)c2c1 [TCMDC-140494] | 12.97%
30 | N#Cc1cccc(C(=O)Nc2ccc(-c3nc4ccccc4[nH]3)cc2)c1 [TCMDC-124812] | 70.91%
31 | CC(C)(C)[C@@H](Nc1ccc(C#N)c2ccccc12)C(=O)NC1(Cc2ccc(O)c(Br)c2)CCCC1 [TCMDC-136784] | 27.12%
32 | COc1ccc(-c2nc3cccnc3n2CC(=O)Nc2c(C)cc(C)cc2C)c(OC)c1 [TCMDC-135284] | 61.51%
33 | CCN(CC)CCN(Cc1ccc(-c2ccc(C(F)(F)F)cc2)cc1)C(=O)Cn1c(CCc2ccc(F)cc2)nc(=O)c2sccc21 [TCMDC-140779] | 90.56%
34 | CC1=C(C(=O)Nc2ccccc2)C(c2ccc([N+](=O)[O-])cc2)n2ncc(C(=O)Nc3ccccc3)c2N1 (centres unmarked) [TCMDC-125283] | 50.23%
35 | COc1ccc2c(NN=Cc3ccncc3)cc(C)nc2c1 [TCMDC-142038] | 85.05%
36 | CCNC(=O)c1cc(S(=O)(=O)N2CCN(c3ccccn3)CC2)cs1 [TCMDC-124848] | 88.58%
37 | Cc1cccc2nc(-c3cccc(-c4ccc(CNCCc5ccncc5)cc4)c3)[nH]c12.O=C(O)C(F)(F)F [TCMDC-132846] | -3.628%
38 | CCOc1ncccc1CN1CCC(N2CCc3cc(NC(=O)c4ccco4)ccc32)C1 (centres unmarked) [TCMDC-135074] | -21.9%
39 | Nc1ncc(-c2ccc3nccc(-c4ccncc4)c3c2)cc1S(=O)(=O)N1CCOCC1 [TCMDC-134180] | 94.06%
40 | COc1ccc(OC)c(C(O)CNC(C)C)c1 (stereo not drawn) [TCMDC-124281] | 22.77%
41 | C=CCN1C(=O)CN(S(=O)(=O)c2ccc(-n3nc(C)cc3C)cc2)C1=S [TCMDC-131799] | -1.195%
42 | CC(C)c1ccc2c(c1)c(SC(C)(C)C)c(CC(C)(C)C#N)n2Cc1ccc(Cl)cc1 [TCMDC-131974] | -57.09%
43 | Cc1cc(Nc2nc(Nc3cccc(Cl)c3)nc3ccccc23)n[nH]1 [TCMDC-134695] | 12.71%
44 | CCc1ccc(N2C(=O)C3C(Cc4ccc(OC(C)(C)C)cc4)NC4(C(=O)N(Cc5ccccc5)c5ccc(F)cc54)C3C2=O)cc1 (stereo not drawn) [TCMDC-139770] | 11.03%
45 | CCCCCCCC(=O)N[C@@H](Cc1ccccc1)C(=O)N[C@H](C(=O)O)C(C)C [TCMDC-139536] (Octanoyl-Phe-Val-OH) | 1.099%
46 | O=C(NCCN1CCCC1)N1CCCN(c2ncnc3cc(-c4ccc(Cl)cc4)sc23)CC1 [TCMDC-134394] | -0.6581%
47 | O=C(Nc1cccc(-c2ccc(CN3CCC(O)CC3)cc2)c1)c1ccc(Cl)cc1 [TCMDC-132633] | -6.492%
48 | CC(C)Sc1ccc(Cl)cc1CON1C(N)=NC(N)=NC1(C)C [TCMDC-131322] | 57.4%

Row | SMILES | % Inhibition
49 | CCCCc1cc(NCC)nc(Nc2cccc(OC)c2)n1 [TCMDC-133993] | 0.878%
50 | O=C1CN(C(=O)CCC2CCCC2)C(c2ccc(F)cc2)c2cc(F)ccc2N1 (stereo not drawn) [TCMDC-124463] | -48.27%
51 | CC(C)Nc1nc(NCCc2cnc[nH]2)nc(NCc2ccc(Cl)c(Cl)c2)n1 [TCMDC-139747] | 6.944%
52 | O=S(=O)(Nc1cccc(CCN2CCC(N3CCCCC3)CC2)c1)c1ccc(Cl)cc1 [TCMDC-134065] | 22.65%
53 | O=C(Nc1cc(C(F)(F)F)cc(C(F)(F)F)c1)Nc1cc(C(F)(F)F)cc(C(F)(F)F)c1 [TCMDC-123956] | -66.5%
54 | O=C(/C=C/c1ccc(Cl)c(Cl)c1)N1CCC(CCN2CCC(c3c[nH]c4cc5c(cc34)OCO5)CC2)CC1 [TCMDC-139836] | 55.11%
55 | O=C(/C=C/c1ccc(Cl)c(Cl)c1)NC1CCC(CN2CCC(Cc3c[nH]c4ccccc34)CC2)CC1 (centres unmarked) [TCMDC-140141] | 5.841%
56 | Cc1ccc(NC(=O)Nc2ccc(I)c(OCCN(C)C)c2)cc1Cl [TCMDC-139122] | -20.44%
57 | O=C(Nc1ccccc1)N1CCC(CN2CCOC(c3ccccc3)(c3ccccc3)C2)CC1 [TCMDC-136344] | 40.09%
58 | Cc1cc(C(=O)OCC(=O)Nc2c(C)n(C)n(-c3ccccc3)c2=O)c(C)n1-c1ccc(F)cc1 [TCMDC-123794] | -8.44%
59 | Cc1ccc2sc(N3CCN(C(=O)c4ccc([N+](=O)[O-])o4)CC3)nc2c1C [TCMDC-124314] | 93.58%
60 | CC(=O)c1c[nH]c(C(=O)Nc2ccc(-c3cn4ccccc4n3)cc2)c1 [TCMDC-124599] | 36.18%
61 | CCc1nc2nc(C)cc(Nc3ccc4c(c3)OCCO4)n2n1 [TCMDC-125299] | -0.3909%
62 | O=C(/C=C/c1ccc(Cl)c(Cl)c1)NCCCCCN1CCC(NC(=O)Nc2cc(Cl)nc(Cl)c2)CC1 [TCMDC-135889] | -21.96%
63 | Cc1ccc(S(=O)(=O)Nc2ccc(Nc3nccc(Nc4cccc5[nH]ncc45)n3)cc2)cc1 [TCMDC-136297] | -19.92%
64 | O=C(Nc1cccc(CCNCc2ccccc2)c1)Nc1cccc2ccccc12 [TCMDC-141912] | -6.517%
65 | CC(C)(C)c1ccc(NC(=O)c2cccc(CN3CCCN(Cc4cccc(O)c4)CC3)c2)cc1 [TCMDC-135983] | -11.1%
66 | O=C(Nc1cccc(C(F)(F)F)c1)N1CCOC(CCN2CCC3(CCc4ccccc43)CC2)(c2ccc(Cl)c(Cl)c2)C1 (centres unmarked) [TCMDC-135340] | -5.677%
67 | FC(F)(F)c1ccc2[nH]c(-c3ccc(-c4cccc(CN5CCC(CCN6CCCCC6)CC5)c4)cc3)nc2c1 [TCMDC-133941] | 100.4%
68 | COc1ccc(-n2ccnc2SCC(=O)Nc2cc(C(F)(F)F)ccc2Cl)c(OC)c1 [TCMDC-123822] | 7.482%
69 | O=C(c1ccc(O)c(-c2cc(Cl)cc(Cl)c2)c1)N(CCO)CCO [TCMDC-140160] | -5.034%
70 | O=S(=O)(Nc1ccc(CCN2CCC(N3CCCCC3)CC2)cc1)c1cccc(C(F)(F)F)c1 [TCMDC-134090] | 84.05%
71 | Cc1ccc(C(=O)c2oc3ccc4c(C)cc(=O)oc4c3c2C)cc1 [TCMDC-125583] | -7.355%
